Screening data: PubChem BioAssay, National Center for Advancing Translational Sciences (NCATS)
PLK1 PBD block: qHTS for Inhibitors of PLK1-PDB (polo-like kinase 1 - polo-box domain): Primary Screen. Serine/threonine-protein kinase PLK1 (Homo sapiens), P53350. Potency, µM, for inactives: max response, negative = inhibition, actives largely listed as inhibitors. Plk1 PBD binding of FITC phosphopeptide, fluorescence polarization. 2.8% of 360,000 active; also: potency is read from the fitted curve at half-maximal effect; series mostly up to about 57 µM; % is scaled to controls: 0 for no effect and ±100 for the full control effect; nearly all actives have a fitted effect of over 65% in size
JMJD2A Tudor: qHTS Assay for Inhibitors of JMJD2A-Tudor Domain; AID 504339, 2011; AlphaScreen JMJD2A-Tudor / H3K4me3 peptide binding; Lysine-specific demethylase 4A (Homo sapiens), O75164; 4.4% of 390,000 active; Potency, µM (highest dose often 114 µM), without a hit: at the highest dose activity change, negative = inhibition, actives largely listed as inhibitors; also: potency is read from the fitted curve at half-maximal effect; % is scaled to controls: 0 for no effect and ±100 for the full control effect; nearly all actives have a fitted effect of over 50% in size
PI5P4Ka inh: qHTS for Inhibitors of phosphatidylinositol 5-phosphate 4-kinase (PI5P4K) | Phosphatidylinositol 5-phosphate 4-kinase type-2 alpha (Homo sapiens), P48426 | PI5P4Kalpha enzyme, ADP-Glo luminescence, 60 min; stronger effect = lower value | max response, % | 1.2% of 330,000 active; active = max response of -50% or lower; inconclusive = between -30% and -50%; inactive = -30% or higher; also: value at the top dose of about 77 µM; % is scaled to controls: 0 for no effect and ±100 for the full control effect
Target sequence (P48426 whole entry, looked up): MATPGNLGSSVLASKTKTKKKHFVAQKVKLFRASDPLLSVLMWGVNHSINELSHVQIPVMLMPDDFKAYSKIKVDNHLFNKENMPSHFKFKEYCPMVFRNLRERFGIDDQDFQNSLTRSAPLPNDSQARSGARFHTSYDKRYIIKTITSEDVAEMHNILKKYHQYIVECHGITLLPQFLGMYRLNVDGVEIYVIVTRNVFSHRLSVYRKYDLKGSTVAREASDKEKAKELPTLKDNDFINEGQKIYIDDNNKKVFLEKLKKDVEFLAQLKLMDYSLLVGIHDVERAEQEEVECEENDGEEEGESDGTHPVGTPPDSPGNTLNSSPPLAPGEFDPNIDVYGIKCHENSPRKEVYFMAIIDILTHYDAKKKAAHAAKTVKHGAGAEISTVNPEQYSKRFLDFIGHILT
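Luminescence from ADP-Glo served as readout of PI5P4Kalpha activity in a qHTS format. Reaction: enzyme, substrate, compound, ATP at 5 microM final, 60 min at RT.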
G9a inh: qHTS Assay for Inhibitors of Histone Lysine Methyltransferase G9a. 8.8% of 350,000 active. Histone-lysine N-methyltransferase EHMT2 (Homo sapiens), Q96KQ7. G9a H3K9 monomethylation, AlphaScreen, 2 h. Potency, µM (titrated, usually from 102 µM), for inactives: at the top dose activity, negative = inhibition, actives largely listed as inhibitors; also: potency is read from the fitted curve at half-maximal effect; % is scaled to controls: 0 for no effect and ±100 for the full control effect; nearly all actives have a fitted effect of over 75% in size
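Compounds were preincubated with 20 nM G9a for 15 min, after which biotinylated H3K9 peptide (500 nM) and SAM (20 uM) started a 2 h room-temperature reaction. Monomethylated product was quantified by antibody-based AlphaScreen chemiluminescence.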
HP1b chromo inh: HTS for Inhibitors of HP1-beta Chromodomain Interactions with Methylated Histone Tails; Potency, µM (top dose mostly 114 µM), for the others: at the top dose activity change, negative = inhibition, usual class: inhibitors; Chromobox protein homolog 1 (Homo sapiens), P83916; 0.56% of 390,000 active; AlphaScreen HP1-beta / biotin-H3K9me3 peptide binding; AID 540317, 2011; also: potency is read from the fitted curve at half-maximal effect; nearly all actives have a fitted effect of over 70% in size
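AlphaScreen: HP1-beta (50 nM) preformed 30 min with biotin-H3(1-18)K9me3 peptide (50 nM) in PBS pH 7.4, 0.01% Tween-20. Compound added for 30 min at RT, then streptavidin donor/nickel chelate acceptor beads (10 ug/mL) for 30 min.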
BAZ2B inh: qHTS Assay for Inhibitors of BAZ2B; Bromodomain adjacent to zinc finger domain protein 2B (Homo sapiens), Q9UIF8; AlphaScreen BAZ2B-H3K14Ac peptide displacement; Potency, µM (doses to about 114 µM), for the others: at the top dose activity change, negative = inhibition, actives largely listed as inhibitors; 4.4% of 360,000 active; AID 504333, 2011; also: potency is read from the fitted curve at half-maximal effect; % is scaled to controls: 0 for no effect and ±100 for the full control effect; nearly all actives have a fitted effect of over 60% in size
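Multi-concentration screen (max 110 uM) measuring displacement of acetylated histone H3 peptide from BAZ2B by AlphaScreen, using 50 nM protein, 50 nM peptide and 10 ug/mL streptavidin donor plus Ni-chelate acceptor beads.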
Numbers without * were called inactive; u = inconclusive; x = not tested or not shown; ! = not active in a repeat; [ ] = dose if it differs, or a comment. This is a sample that favours compounds with a hit; in the whole collection about 12% have one here. Unless noted, calls follow the shape of the dose curve; as a rule, active = well fitted curve in the direction sought with a large enough effect; inconclusive = small, poorly fitted or top-dose-only effect, or another doubt; inactive = no such curve, though single readings can be large; an effect the other way counts as inactive or inconclusive.

SMILES | PLK1 PBD block | JMJD2A Tudor | PI5P4Ka inh | G9a inh | HP1b chromo inh | BAZ2B inh
O=C(NCc1ccccc1)c1cccc(Nc2nc3ccccc3n3nnnc23)c1 | x | -27% | x | 5%[59 µM] | u | -16%
NCC(=O)c1ccccc1 | -9% | -18% | -5 | x | 33% | x
COc1cc(/C=N/Nc2ccc(S(N)(=O)=O)cc2)cc(OC)c1OC | -11% | u | 9 | -36% | u | -16%
CC(=O)O[C@H]1C(=O)[C@@]2(C)C([C@H](OC(=O)c3ccccc3)[C@]3(O)C[C@H](OC(=O)[C@H](O)[C@@H](NC(=O)c4ccccc4)c4ccccc4)C(C)=C1C3(C)C)[C@]1(OC(C)=O)CO[C@@H]1C[C@@H]2OC(=O)[C@H](C)NC(=O)c1ccc(-c2c3ccc(=O)cc-3oc3cc(O)ccc23)c(C(=O)O)c1 (some centres undefined) | x | x | x | 53%[12.7 µM] | x | x
CCCc1nc2ccccc2c(=O)n1-c1ccc(OC)cc1 | -4% | -4% | -1 | 16%[2.33 µM] | 20% | -4%
O=P1(c2ccccc2)Nc2ccccc2N1c1ccccc1 (centres undefined) | 0% | 50µM* | -11 | x | u | x
CCCOc1ccc(C(=O)NC(=S)N2C[C@H]3C[C@H](C2)c2cccc(=O)n2C3)cc1 | 27µM* | u | u | 11µM* | -15% | -10%
CCOc1cc(C=C2C(=O)NC(=S)NC2=O)ccc1O | 6µM* | 32µM* | -77* | x | u | x
Cc1ccc(-n2nc(C)c3c2NC(=O)CSC3c2ccc(O)cc2)cc1Cl (centres undefined) | x | -16% | x | 11%[59 µM] | u | -32%
Cc1cc(C)cc(OCCOc2cccc(C=C3C(=O)NC(=O)NC3=O)c2)c1 | 6µM* | 60% | -51* | -22% | 88% | -8%
O=C1NC(=O)N(c2ccc3c(c2)OCO3)C(=O)/C1=C/c1ccc(N2CCCCC2)o1 | 102% | -3% | -9 | 50µM* | 25% | -36%
Brc1ccc2c(c1)C(OC1CN3CCC1CC3)c1ccccc1CS2 (centres undefined) | -7% | -35% | 9 | 16µM* | 6% | -37%
O=C(Nc1ccc(Br)cc1C(=O)c1ccccc1Cl)c1ccc(Br)cc1 | x | -7% | x | 4%[59 µM] | 27% | 1%
COc1ccc(-n2c(/C=C/c3ccc(O)cc3)nc3ccccc3c2=O)cc1 | 11% | -10% | 0 | 86% | 52% | 3%
CC/C(=C(\c1ccc(O)cc1)c1ccc(OCCN(C)C)cc1)c1ccccc1 | 0% | 56µM* | 18 | u | -21% | 45µM*
C=Cn1ccnc1P(=S)(c1c(C)nn(-c2ccccc2)c1C)c1nccn1C=C | 2% | -23% | x | 50µM* | 28% | -35%
CC1CCC(N2CCN(C(=O)COc3ccccc3)CC2)CC1 (centres undefined) | -6% | 4µM* | -8 | 11µM* | -18% | 50µM*
O=C(Oc1ccccc1)N1CCC2(CCN(Cc3nccs3)CC2)CC1 | x | x | x | -6%[12.7 µM] | x | x
Cc1cc(C(=O)C[N+]23CCN(CC2)CC3)c(C)n1-c1ccc(Br)cc1 | -3% | -19% | -6 | u | 4% | 79µM*
COC1=CC2C3Cc4ccc(OC)c(O)c4[C@]2(CCN3C)CC1=O (some centres undefined) | x | x | x | -39%[2.33 µM] | x | x
Cc1c(N=Cc2c(O)n(CCc3ccccc3)c(=O)[nH]c2=O)c(=O)n(-c2ccccc2)n1C | -3% | -22% | -13 | -18%[59 µM] | 13% | 6%
CCc1ccc(NC(=O)c2ccc(F)c(S(=O)(=O)N3CCC4(CC3)OCCO4)c2)cc1 | x | -13% | x | 6%[59 µM] | 45% | -1%
CC1CCN(C(=O)c2ncn(C)c2C(=O)N2CCC(C)CC2)CC1 | u | 22µM* | -13 | x | 13% | x
CC/C(=N\NC(=O)c1ccccc1Cl)c1c(O)n(C2CCCCC2)c(=O)[nH]c1=O | -12% | -5% | -1 | u | 39% | -23%
COc1cc2c(c(OC)c1OC)-c1ccc(OC)c(=O)cc1[C@H](NC(C)=O)CC2 | x | x | x | 13%[21.5 µM] | x | x
